By viability is commonly meant a read-out of living cells in per cent, often relative to untreated cells.

Records with an inconclusive call do not appear. A number with no mark means an inactive call. Active and inactive are the calls of the source. Calls come from the whole dose curve; as a rule, active = well fitted curve in the direction sought with a large enough effect; inconclusive = small, poorly fitted or top-dose-only effect, or another doubt; inactive = no such curve, though single readings can be large; an effect the other way counts as inactive or inconclusive.

Test [1] is described as follows: BET inhibitor-based combinations targeting novel dependencies in MECOM-rearranged (r) AML: SET-2 cell line (AID 2202231).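 For viability: plate controls were DMSO treated cells for no effect and wells without cells for full effect.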 Note: nearly all actives have a fitted effect of over 35% in size. To be noted: SET-2 AML cells viability, CellTiter-Glo luminescence, 48 h; viability: hits give low values, concentration not given here. The essentials: (§1)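 500 cells/well; 11-pt dose curve; 48 h, standard incubator; CellTiter-Glo luminescence after 15 min RT; DMSO/empty-well normalization; AUC plus Z-AUC (mean-centered within each line).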
On the technique in general: Cellular ATP, detected with luciferase, serves as a proxy for viable cell number.

The nature of test [2]: BET inhibitor-based combinations targeting novel dependencies in MECOM-rearranged (r) AML: OCI-AML3 cell line (AID 2202232). Note: nearly all actives have a fitted effect of over 35% in size. To be noted: Potency: OCI-AML3 viability. The essentials: as §1
A short description of test [3]: BET inhibitor-based combinations targeting novel dependencies in MECOM-rearranged (r) AML: HNT-34 cell line (AID 2202234). Note: nearly all actives have a fitted effect of over 35% in size. The method, boiled down: (§2)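 Cells were plated at 500 per well and exposed to each drug across an 11-point dose range for 48 hr at standard incubator conditions. Viability was read by CellTiter-Glo luminescence, and activity was expressed as AUC and per-cell-line Z-transformed AUC.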

Test [4] in a line: BET inhibitor-based combinations targeting novel dependencies in MECOM-rearranged (r) AML: UCSD-AML1 cell line (AID 2202235). Note: nearly all actives have a fitted effect of over 40% in size. The essentials: as §2
The nature of test [5]: BET inhibitor-based combinations targeting novel dependencies in MECOM-rearranged (r) AML: AML-191 cell line (AID 2202236; note: nearly all actives have a fitted effect of over 35% in size). The method, boiled down:
as §1

Test [6] is described as follows: BET inhibitor-based combinations targeting novel dependencies in MECOM-rearranged (r) AML: AML-194 cell line (AID 2202237; note: nearly all actives have a fitted effect of over 40% in size). The essentials: as §1
A short description of test [7]: BET inhibitor-based combinations targeting novel dependencies in MECOM-rearranged (r) AML: MV-4-11 cell line (AID 2202233). Note: nearly all actives have a fitted effect of over 45% in size. The essentials:
as §2
Potency is the fitted concentration of half-maximal effect.

Consider `CC(=O)O/N=C1\C(=O)N(Cc2cc(Cl)ccc2Cl)c2ccc(Cl)cc21`, for which the Potency was 9340 nM (active) in test [1]; 13200 nM (active) in test [2]; 2950 nM (active) in test [3]; 8330 nM (active) in test [4]; 2350 nM (active) in test [5]; 2630 nM (active) in test [6].
Turning to `COc1ccnc(CS(=O)c2nc3ccc(OC(F)F)cc3[nH]2)c1OC` (centres undefined), in test [1], the viability was 114%. Besides, the Potency in test [2] is 23500 nM (active). In addition, the Potency entry in test [3], in test [4], in test [5] and in test [6] was “inactive” throughout.
Take `Cc1oc(=O)oc1CN1CCN(c2cc3c(cc2F)c(=O)c(C(=O)O)c2n3C(C)S2)CC1` (centres undefined): the viability in test [1] is 116%. Further, the Potency result in test [2], in test [3], in test [4], in test [5] and in test [6] was “inactive” each time.
Consider `CC#CC(=O)N1CC[C@@H](n2c(=O)n(-c3ccc(Oc4ccccc4)cc3)c3c(N)ncnc32)C1`, for which, in test [1], the viability is 83.2%. Further, the Potency entry in test [2], in test [4] and in test [6] was “inactive” each time. Further, the Potency in test [7] was 10500 nM (active).
`CC(=O)NCCCS(=O)(=O)O`: in test [1], the viability is 115%. Moreover, the Potency entry in test [2], in test [3], in test [4], in test [5] and in test [6] was “inactive” in each case.
With `O=C(O)CNC(=O)c1ncc(-c2cccc(Cl)c2)cc1O`, the viability in test [1] is 110%. Moreover, the Potency in test [2] was 6610 nM (active). The Potency entry in test [7], in test [4] and in test [6] was “inactive” each time.
Consider `Cc1ccc(S(=O)(=O)Nc2cc(-c3ccc(C#N)s3)ccc2C)cc1`, for which the Potency in test [1] is 74.2 nM (active); in test [2], 93.4 nM (active); in test [7], 105 nM (active); in test [5], 74.2 nM (active); in test [6], 83.3 nM (active).
Take `CNC1CCCN(c2c(F)cc3c(=O)c(C(=O)O)cn(C4CC4)c3c2OC)C1` (centres undefined): the viability in test [1] is 112%. The Potency result in test [2], in test [7], in test [4], in test [5] and in test [6] was “inactive” throughout.
As for `COc1cc2c3c(n(CCCn4ccnc4)c(=O)c2cc1OC)-c1cc2c(cc1C3=O)OCO2`, the Potency in test [1] is 37.2 nM (active); in test [2], 37.2 nM (active); in test [3] it was 26.3 nM (active); in test [4], 20.9 nM (active); in test [5] it was 33.2 nM (active).
`Cc1c(C(=O)Nc2ccc(Oc3ccnc4[nH]cc(-c5ccccc5)c34)c(F)c2)c(=O)n(-c2ccc(F)cc2)n1C`: the viability in test [1] is 96.3%. The Potency was 20900 nM (active) in test [2], 74.2 nM (active) in test [7], 590 nM (active) in test [5] and 1660 nM (active) in test [6].
As for `C[C@@H](Oc1ccc2[nH]nc(/C=C/c3cnn(CCO)c3)c2c1)c1c(Cl)cncc1Cl`, the Potency in test [1] is 1050 nM (active); in test [2], 8330 nM (active); in test [7], 296 nM (active); in test [4], 1050 nM (active); in test [6], 934 nM (active).
For `O=C1CC[C@H](N2Cc3c(OCc4ccc(CN5CCOCC5)cc4)cccc3C2=O)C(=O)N1`, in test [1], the viability was 102%. Further, the Potency entry in test [2], in test [3], in test [4], in test [5] and in test [6] was “inactive” in each case.
Consider `CN(C)CCNC(=O)NC[C@H]1CC[C@@H]2[C@H](O1)c1cc(C(F)(F)F)ccc1N[C@H]2c1ccccc1`, for which the Potency in test [1] is 742 nM (active); in test [2], 296 nM (active); in test [7] it was 296 nM (active); in test [4], 235 nM (active); in test [5], 332 nM (active); in test [6], 332 nM (active).
As to `O=C(Nc1cnn2ccc(N3CCC[C@@H]3c3cc(F)ccc3F)nc12)N1CC[C@H](O)C1`, in test [1], the viability was 98.9%. Also, the Potency result in test [2], in test [3] and in test [4] was “inactive” in each case.
Consider `CCOC(=O)C1=C(C)NC(=S)NC1c1cccc(O)c1` (centres undefined), for which the viability in test [1] is 98.4%. The results for the Potency in test [2] and in test [3] were 20900 nM (active) and 18600 nM (active), respectively.
Turning to `CN1CC(=O)N2[C@H](c3ccc4c(c3)OCO4)c3[nH]c4ccccc4c3C[C@@H]2C1=O`, the viability in test [1] was 116%. The Potency entry in test [2], in test [7], in test [5] and in test [6] was “inactive” throughout.
For `CCC(=O)O[C@]1(C(=O)CO)CC[C@H]2[C@@H]3CCC4=CC(=O)CC[C@]4(C)[C@H]3CC[C@@]21C`, in test [1], the viability is 101%. The Potency entry in test [2], in test [7] and in test [6] was “inactive” throughout.
In the case of `CC(=O)Nc1cc(Oc2ccc3c(nc(Nc4ccc(F)cc4F)n3C)c2C)ccn1`, the Potency in test [1] is 209 nM (active); in test [2], 934 nM (active); in test [3] it was 118 nM (active); in test [4] it was 235 nM (active).
With `C[C@H](NC(=O)c1c(N)nn2cccnc12)c1cc2cccc(C#Cc3cnn(C)c3)c2c(=O)n1-c1ccccc1`, the viability in test [1] was 101%. For the same compound, the Potency was 51.2 nM (active) in test [2], 8110 nM (active) in test [7], 1820 nM (active) in test [5] and 7230 nM (active) in test [6].
As to `C=CCN1C[C@H](C(=O)N(CCCN(C)C)C(=O)NCC)CC2c3cccc4[nH]cc(c34)C[C@H]21` (some centres undefined), the viability in test [1] was 115%. In test [2], the Potency is 10500 nM (active). For the same compound, the Potency result in test [3], in test [4], in test [5] and in test [6] was “inactive” in each case.
Turning to `C=C1C(=O)O[C@@H]2[C@H]3O[C@]3(C)CC/C=C(\C)CC[C@@H]12`, the Potency was 11800 nM (active) in test [1]; 6610 nM (active) in test [2]; 7420 nM (active) in test [3]; 10500 nM (active) in test [4]; 9340 nM (active) in test [5]; 11800 nM (active) in test [6].
Consider `CO[C@H]1C(=O)[C@]2(C)[C@@H](OC)C[C@H]3OC[C@@]3(OC(C)=O)[C@H]2[C@H](OC(=O)c2ccccc2)[C@]2(O)C[C@H](OC(=O)[C@H](O)[C@@H](NC(=O)OC(C)(C)C)c3ccccc3)C(C)=C1C2(C)C`, for which the Potency in test [1] is 3.7 nM (active); in test [2] it was 2.6 nM (active); in test [7] it was 2.3 nM (active); in test [4], 2.3 nM (active); in test [5], 3.7 nM (active); in test [6], 4.2 nM (active).
Take `CC(C)n1ncnc1-c1cn2c(n1)-c1ccc(O[C@@H](C)C(N)=O)cc1OCC2`: in test [1], the viability is 99%. Moreover, the Potency in test [2] is 2350 nM (active); in test [3], 18600 nM (active); in test [4] it was 5250 nM (active).
